From PubChem
Sampled rows, rich in hits. Any-hit rate of the full collection: about 1.5%.
eIF4E 4G PPI = eIF4E/eIF4G interaction inhibition in translation initiation; P63073+Q04637; actives 0.37% (n = 220,000); TR-FRET eIF4E-eIF4GI(517-606) binding, 2 h; inhibition, % at 21.7 µM;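 active = inhibition above about 30%, limit read from the data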
eIF4H inh = inhibitors of RNA binding by human eIF4H. Q15056. eIF4H fluorescence polarization binding assay. inhibition, % at 35 µM. actives 0.94% (n = 290,000). AID 2012;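 also: calls also rest on retests at 20 µM and on dose response follow-up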
PABP polyA inh = PABP-poly(A) binding inhibition; PABP-poly(A) RNA binding, fluorescence polarization; P11940; calls only at 35 µM; actives 1% (n = 290,000); AID 2014;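 also: calls also rest on retests at 20 µM and on dose response follow-up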
MLLE-PAM2 inh = inhibitors of microRNA-mediated deadenylation, human PABP1 MLLE binding; inhibition, % at 20 µM; actives 0.36% (n = 360,000); GST-MLLE / FITC-PAM2 fluorescence polarization; P11940; AID 588489; in the data active = inhibition above about 35%, passing the limit was not always enough
Numbers stand for hits; – = inactive; ? = inconclusive; · = not tested or not shown; + = active, no number; [ ] = remark or other dose. Unless noted, no rule for the calls is given here.

SMILES	eIF4E 4G PPI	eIF4H inh	PABP polyA inh	MLLE-PAM2 inh
COc1ccc(-c2onc3ccc(Cl)cc23)cc1	–	51	+	–
CCC(c1nnnn1Cc1ccco1)N(Cc1ccccc1OC)Cc1cc2cc(C)ccc2[nH]c1=O (configuration not stated)	–	–	–	–
Cc1cccnc1C(NC(=O)C1CCN(Cc2cn(C)c3ccccc23)CC1)c1ccc(Cl)cc1 (configuration not stated)	·	·	·	–
O=C(Nc1cccc(C(F)(F)F)c1)C1CC(=O)N(CCc2ccccc2)C1 (configuration not stated)	·	·	·	–
COc1ccc(OC)c(-c2csc(NC(=O)Cn3[nH]c(=O)c4ccccc4c3=O)n2)c1	42	–	–	–
CC1(C)CC(=O)C=C(Nc2cccc(F)c2)C1	·	–	–	–
CCCCCC(=O)Cc1cc(O)cc2c1C(=O)Oc1cc(O)c(C(=O)O)c(CCCCC)c1O2	–	–	–	·
CC(Cc1ccccc1)NC(=S)CN1CCCC1=S (configuration not stated)	–	53	–	–
Cc1ccc2cc(CN(Cc3ccc4c(c3)OCO4)Cc3nnnn3Cc3ccco3)c(=O)[nH]c2c1	–	–	–	–
CC(=O)NCCn1c(C)cc2ccccc21	–	94	+	–
Cc1nn(-c2ccccc2)c(Cl)c1/C=N/Nc1ccc(S(=O)(=O)Nc2ccccc2C(=O)O)cc1[N+](=O)[O-]	–	92	+	–
CC(C)(C)C1CC=C2C(C#N)=C(N)C(C#N)(C#N)C(c3cccs3)C2C1 (configuration not stated)	·	93	+	·
S=c1[nH]nc(-c2ccc(Cl)cc2)n1/N=C/c1ccco1	–	–	–	–
O=[N+]([O-])c1ccc(-c2nc(=S)c3c(o2)CCCC3)cc1	–	–	–	45.0
CCCn1cnc2sc(C(N)=O)c(C)c2c1=O	·	–	–	–
CC(C)CC(C(=O)Nc1oc(-c2ccco2)c(-c2ccco2)c1C#N)N1C(=O)c2ccccc2C1=O (configuration not stated)	–	81.6	+	–
C[C@H]1CN([C@@H](C)CO)C(=O)CCCn2nncc2CO[C@H]1CN(C)S(C)(=O)=O	·	·	·	–
O=C(Nc1c(-c2ccccc2)[nH][nH]c1=O)c1cccc(C(F)(F)F)c1	·	·	·	–
Nc1cc(Nc2ccc(Br)cc2)nc(N)n1	–	–	–	43
Cc1c(C(=O)NCc2cccc(C(F)(F)F)c2)sc(=O)n1Cc1ccccc1F	·	·	·	–
CCOc1ccc2nc(SCC(=O)c3cccs3)sc2c1	–	–	–	–
Fc1cccc(NC(=S)Nc2cccnc2)c1	–	–	–	42
O=C(Nc1nnc(C2CC2)s1)C1CCCO1 (configuration not stated)	–	0.7	–	–
COc1cc(-c2ccc(Nc3ccccc3C(=O)O)c(OC)c2)ccc1Nc1ccccc1C(=O)O	77.8	91.0	+	–
CN(C)c1oc(-c2ccccc2[N+](=O)[O-])nc1C#N	–	–	–	42
SMILES	eIF4E 4G PPI	eIF4H inh	PABP polyA inh	MLLE-PAM2 inh
O=C(O)c1ccc(/C=N/NC(=O)c2ccc(CN3c4cccc5cccc(c45)S3(=O)=O)cc2)cc1	–	59	–	–
COc1cc(/C=C2\CC/C(=C\c3cc(OC)c(OC)c(OC)c3)C2=O)cc(OC)c1OC	–	–	–	–
CCCCCCN1C[C@H](n2cc(COC(=O)c3ccccc3)nn2)[C@@H](O)C[C@@H]1c1ccc(C)cc1	·	·	·	–
C[C@@H]1CN([C@@H](C)CO)C(=O)c2cc(NC(=O)C3CCCCC3)ccc2O[C@@H](C)CCCCO[C@@H]1CN(C)Cc1ccncc1	·	·	·	–
CCOC(=O)c1c(N)sc2c(O)c(Br)ccc12	39.1[fluorescence artefact?]	–	–	–
O=C1CNC(=O)/C(=C/c2ccco2)N1	–	106	–	–
COc1ccc(NC(=S)c2ccc3ccccc3n2)cc1	·	–	–	38
Cc1ccc(-c2cc(C(=O)N/N=C/c3ccco3)n[nH]2)s1	–	93.7	+	–
CCN1C(=O)C(C)C=C(C)C=C1C (configuration not stated)	·	·	·	–
CCC(C)[C@H](NC(=O)C1CC(=O)N(c2ccc3c(c2)OCO3)C1)C(=O)NC1CCCCC1 (some centres not stated)	·	?	?	48.9
COc1ccc(CCNC(=O)CSc2ccc(-c3ccncc3)nn2)cc1	–	1.1	–	–
CCOC(=O)c1ccc(N2C(=O)CC(SCC(=O)Nc3ccc(S(N)(=O)=O)cc3)C2=O)cc1 (configuration not stated)	–	–	–	–
Cc1cc2cc(CNC(=O)c3ccc(C)c([N+](=O)[O-])c3)ccc2[nH]1	–	–	–	43
FC(F)(F)c1cccc(-c2nc3nc(Cl)c(Cl)nc3[nH]2)c1	–	?	+	–
CC(C)(C)c1ccc(C(O)c2ncc(-c3cccc(F)c3)[nH]2)cc1 (configuration not stated)	·	·	·	–
COC(=O)c1c(C)[nH]c(C(=O)OC(C)C(=O)NC2CCCCC2C)c1C (configuration not stated)	·	·	·	–
COc1ccc(C2=CC3=C(Br)C(=O)C(C)(OC(=O)c4ccc(Cl)nc4)C(=O)C3=CO2)cc1 (configuration not stated)	–	–	+	·
C=CCn1c(SC(F)F)nc2scc(-c3ccco3)c2c1=O	·	–	–	–
COc1ccc(NC(=S)c2ccncc2)cc1	–	–	–	–
Cc1ccccc1N1CCN(C2=NC(=O)/C(=C/c3cn[nH]c3-c3ccccc3)S2)CC1	–	?	+	–
O=C(c1ccc(S(=O)(=O)c2ccccc2)cc1)N1CCc2ccccc2C1	–	–	–	–
Cc1ccc(S(=O)(=O)NC(=O)C2(C)CCN2C(=O)c2cccc(F)c2)nc1 (configuration not stated)	·	·	·	–
Cc1ccc(NC(=O)CSC(N)=O)cc1Cl	–	–	–	40.7
Cn1c(=O)c2c(ncn2CC(=O)N/N=C/C=C/c2ccco2)n(C)c1=O	–	99	+	–
CC(=O)NC(c1ccc(F)c(F)c1)c1nc(-c2ccncc2)cs1 (configuration not stated)	·	·	·	–
SMILES	eIF4E 4G PPI	eIF4H inh	PABP polyA inh	MLLE-PAM2 inh
CCOC(=O)C(=O)N(C)c1c(CC)nc2c(OCc3ccccc3C)cccn12	·	·	·	–
COc1cc(OC)c(OC)cc1/C=N/NC(=O)c1cccc(S(=O)(=O)N2CCOCC2)c1	–	–	–	–
COc1ccc2[nH]c(=O)c(CN(Cc3nnnn3Cc3ccco3)C3CCCCC3)cc2c1	–	–	–	–
c1csc(C2Nc3cccc4cccc(c34)N2)c1	–	?	?	41
FC(F)(F)c1cccc(NC(=S)Nc2cccc(NC(=S)Nc3cccc(C(F)(F)F)c3)n2)c1	–	–	–	47.1
CC1(C)Cc2c(sc3nc(NCCN4CCOCC4)n4ncnc4c23)CO1	61	–	–	–
CCCCC1=CC2=C(c3ccco3)C(=O)C(C)(OC(=O)c3ccc(OC)cc3)C(=O)C2=CN1Cc1ccccc1 (configuration not stated)	–	–	+	–
COCCCNC(=O)c1csc([C@H]2C[C@H](O)[C@@H](CO)O2)n1	·	·	·	–
Cc1ccc(C(=O)Nc2nc3ccccc3c(=O)s2)cc1	–	–	–	46
CCCCC(=O)NC(=S)Nc1ccccc1C(=O)Nc1ccccc1	–	–	–	40.1
Cc1cccc(NC(=O)CSc2ccc(-c3cccs3)nn2)c1C	–	–	–	–
O=C1/C(=C/c2ccco2)Oc2c1ccc(O)c2CN1CCCCC1	–	–	–	–
Cc1cccc(OCC(=O)N(Cc2cccs2)C2CCS(=O)(=O)C2)c1C (configuration not stated)	–	83.0	–	–
CCOC(=O)c1c(/N=C/c2ccccc2O)sc2c1CCC2	–	–	–	–
O=C(O)C(O)c1ccccc1 (configuration not stated)	–	–	–	–
